# Assay results published in PubChem BioAssay AID686979 (National Center for Advancing Translational Sciences (NCATS), 2013).
# Several values for one entry are separate records, joined by “and”; a condition that tells them apart may be missing. Identical values can stand only once. Out of some 420,000 compounds screened, about 50,000 (12%) were called active. Inconclusive results (about 26%) are left out. The call rests on the fitted dose curve; in most records, active means well fitted inhibition curve with a large enough effect; inconclusive means small, poorly fitted or top-dose-only effect; inactive means flat fitted curve, though single readings scatter. Shown is part of a subset that was picked to be rich in actives. More than one record can exist for a structure, and the calls need not agree.
# Experiment: qHTS for Inhibitors of human tyrosyl-DNA phosphodiesterase 1 (TDP1): qHTS in cells in presence of CPT; further: nearly all actives have a fitted effect of over 55% in size
# Settings: chicken DT40 Tdp1-/-;hTDP1 cells + 20 nM CPT, ATP luminescence, 48 h; series mostly up to 46.2 µM; activity change, negative = growth inhibition: at the top concentration
# In short: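 Chicken DT40 Tdp1-/- cells complemented with human TDP1, 400 cells/well, exposed to compounds plus 20 nM camptothecin for at least 48 h at 37 C; viability read as ATP content by CellTiter-Glo luminescence.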
# On the % scale 0 is the no-effect control and ±100 the full control effect; potency means the concentration at half of the fitted maximal effect.
SMILES,"activity change, negative = growth inhibition",Potency
CCc1ccc(Oc2coc3cc(OC(=O)c4cc5ccccc5oc4=O)ccc3c2=O)cc1,-14.6% (inactive),
CCC(NC(=O)c1cc(COc2ccc(F)c(F)c2)on1)c1ccncc1 (configuration not stated),,20.6 µM (active)
N[C@H]1CN(c2c(F)cc3c(=O)c(C(=O)O)cn(C4C[C@H]4F)c3c2Cl)CC12CC2 (some centres not stated),-5.28% (inactive),
CCOC(=O)N1CCN(C(=O)C(C)NC(=O)c2ccco2)CC1 (configuration not stated),-11.1% (inactive),
COc1ccc(/C=N/NC(=O)c2ccc3c(c2)OCCO3)c(OC)c1,1.79% (inactive),
Cc1[nH]nc(-c2ccc(OCc3cnn(-c4ccccc4)c3)cc2O)c1Oc1ccc(Cl)cc1,,18.4 µM (active)
Nc1cccc(CCc2nc3ccccc3[nH]2)c1,-2.04% (inactive),
CCc1cccc(CC)c1NC(=S)Nc1ccc2cn[nH]c2c1,-26.3% (inactive),
CCOc1ccccc1N1CN(Cc2ccccc2)CNC1=S,-17.4% (inactive),
Cc1ccc(NC(=O)c2cc3ccccc3o2)cc1,1.36% (inactive),
CCCC1(C(=O)OC)NC(c2ccco2)C2C(=O)N(C)C(=O)C21 (configuration not stated),7.77% (inactive),
COc1ccc(C(CNC(=O)COc2ccccc2OC)N2CCCCC2)cc1 (configuration not stated),-14.9% (inactive),
Cc1cccc(N2CCN(C(c3ccccc3)c3nnnn3CC3CCCO3)CC2)c1C (configuration not stated),,20.6 µM (active)
O=c1/c(=C/c2ccc(CNS(=O)(=O)c3ccccc3)o2)sc2n1CCN=2,-26.8% (inactive),
CCOC(=O)CN1C(=O)C(=O)c2cc(C)ccc21,,8.2 µM (active)
Cc1occc1-c1nnc(SCC(=O)NC2(C#N)CCCC2)n1C,-10.5% (inactive),
S=C(NCCC1=CCCCC1)Nc1ccccc1,,16.4 µM (active)
CCC1([N+](=O)[O-])COC(c2ccc(C)cc2)OC1 (configuration not stated),-10.3% (inactive),
Cn1c(=O)cc(SCC(=O)N2CCCC2)c2cc(Cl)ccc21,-6% (inactive),
COC(=O)[C@]1(C)N[C@H](CN(C)C(=O)c2ccc(C(C)(C)C)cc2)[C@@H]2C(=O)N(C)C(=O)[C@@H]21,-7.64% (inactive),
COc1ccc(Nc2ncc(F)c(N3CCOCC3)n2)cc1,,20.6 µM (active)
CN1C(=O)[C@H]2[C@@H](/C=C/c3ccccc3)N3C(=O)CN(Cc4ccc(-c5ccccc5)cc4)C(=O)[C@@]3(C)[C@H]2C1=O,,25.9 µM (active)

SMILES,"activity change, negative = growth inhibition",Potency
O=c1c(O)c(Br)ccc2c(Br)c(O)c(O)c(O)c12,-8.83% [at 9.04 µM] (inactive),
CC[C@H](C)[C@@H](C(=O)N1CCNCC1)n1cc([C@@H](N)Cc2ccc(O)cc2)nn1,-15% (inactive),
Cc1ccccc1CN1CCC(CNC(=O)c2cc3ccc4cccnc4c3[nH]2)CC1,,16.4 µM (active)
O=C(O)c1cc([N+](=O)[O-])c(Nc2cccc3ccccc23)c([N+](=O)[O-])c1,-27.4% (inactive),
Cn1c(=O)c2c(ncn2CC(=O)N/N=C/c2cn[nH]c2-c2ccc(F)cc2)n(C)c1=O,-11% (inactive),
Cc1cc(-c2ccc(S(=O)(=O)N3CCN(c4cccc(C(F)(F)F)c4)CC3)s2)on1,-22.2% (inactive),
CN1CCN(S(=O)(=O)c2ccc(NC(=S)NC(=O)C3CC3)cc2)CC1,-0.132% (inactive),
Cc1ccc(CC(=O)Nc2ccc(OC(F)F)c(Cl)c2)cc1C,-0.622% (inactive),
Cc1cn(COC/C=C/c2ccccc2)c(=O)[nH]c1=O,-9.62% (inactive),
O=C(OCC(=O)c1cccs1)c1ccc([N+](=O)[O-])o1,7.59% (inactive),
Cc1noc(C)c1S(=O)(=O)Nc1cc(C(F)(F)F)ccc1N1CCOCC1,-29% (inactive),
CCOC(=O)CC(=O)CSc1nc(-c2ccccc2)cc(-c2ccc(Cl)cc2)c1C#N,-0.328% (inactive),
Cc1noc(C)c1COc1ccccc1C(=O)N(C)CC(=O)Nc1cccc(F)c1,-23.1% (inactive),
Cc1ccc(-n2c(Cc3cccs3)nnc2SCC(=O)OC(C)C)cc1,1.44% (inactive),
CC(OC(=O)c1ccc(-n2cnnn2)cc1)C(=O)NCc1ccccc1 (configuration not stated),2.67% (inactive),
NS(=O)(=O)c1ccc(NC2=CC(c3ccc(F)cc3)N(c3ccc(S(N)(=O)=O)cc3)C2=O)cc1 (configuration not stated),-11.3% (inactive),
O=C(NCc1cccs1)C1CCN(S(=O)(=O)c2ccc(Cl)cc2)CC1,1.59% (inactive),
COc1ccc(Cn2c(=O)[nH]c3cc(C(=O)N4CCN(C(=O)c5ccco5)CC4)ccc3c2=O)cc1,,11.2 µM (active)
COC(=O)COc1ccc(S(=O)(=O)Nc2ccc(NC(C)=O)cc2)cc1,-10.2% (inactive),
CC(C)(C)OC(=O)N1CCN(C(=O)c2[nH]c(C(F)(F)F)nc2-c2ccccc2)CC1,15.1% (inactive),
O=C(Nc1cccc(Cl)c1)C1CCCN(c2cnccn2)C1 (configuration not stated),-16.5% (inactive),
CCOc1ccc(NC(=O)c2cc(C)nc3ccccc23)cc1,9.45% (inactive),

SMILES,"activity change, negative = growth inhibition",Potency
COC(=O)CNC(=O)c1ccccc1[N+](=O)[O-],1.96% (inactive),
CN1CCN(C(=O)/C(=C\c2ccc3c(c2)OCO3)NC(=O)c2cccs2)CC1,2% (inactive),
CCCNC(=O)c1onc(CSc2ccc(F)cc2)c1C(=O)NC(C)C,-1.26% (inactive),
Cc1ccccc1C(=O)O,2.84% (inactive),
COc1ccc(N2CCN(C(=O)[C@@H](NC(=O)c3cc(OC)cc(OC)c3)C(C)C)CC2)cc1,,14.6 µM (active)
O=C(CN1C(=O)c2ccccc2S1(=O)=O)NC1CCCCC1,1.06% (inactive),
COC(=O)C1=C(C(=O)c2ccc(C)cc2)C(c2ccccc2)n2nnnc2N1 (configuration not stated),6% (inactive),
Cc1ccc(C)c(NC(=O)Cn2ccn(-c3ccc(F)cc3)c(=O)c2=O)c1,8.32% (inactive),
COC(=O)C1=C(c2ccccc2)c2ccccc2S(=O)(=O)N1CC(=O)Nc1ccccc1C(F)(F)F,-28.1% (inactive),
COc1ccc(C(c2nnnn2Cc2cccs2)N2CCN(c3ccccc3)CC2)cc1OC (configuration not stated),,inactive
CC(C)(C)C(=O)Nc1ccc(C(=O)N/N=C/c2ccccc2OC(=O)c2ccc(Cl)cc2Cl)cc1,,14.6 µM (active)
CCC1(C)COC(c2ccc(OC)c(OC)c2)OC1 (configuration not stated),-1.89% (inactive),
O=S(=O)(NCCc1ccncc1)c1ccccc1,-7.23% (inactive),
CC1CCCCN1S(=O)(=O)c1ccc(C(=O)Nc2nnc(-c3cccs3)o2)cc1 (configuration not stated),,6.51 µM (active)
CCOc1ccc(-n2cnnn2)cc1S(=O)(=O)N1CCC(C)CC1C (configuration not stated),-5.89% (inactive),
Cc1ccc(-n2c(CNc3ccc(F)cc3)nnc2SCC(=O)N2CCOCC2)cc1,-2.74% (inactive),
O=C(Nc1nc(-c2ccncc2)cs1)C1COc2ccccc2O1 (configuration not stated),,20.6 µM (active)
CC1=C(C)CC(C(=O)NNC(=O)c2csc3c2CCC(C(C)(C)C)C3)C(C(=O)O)C1 (configuration not stated),3.49% (inactive),
CC(=O)N1CCN(Cc2cc(=O)oc3cc(C)ccc23)CC1,0.374% (inactive),
CC(=O)NN1C(=O)c2ccccc2NC1c1ccccc1 (configuration not stated),-3.53% (inactive),
CC(=O)N1CCc2cc(S(=O)(=O)NC3CCCCC3)ccc21,-29.4% (inactive),
CN(c1ccccc1)S(=O)(=O)c1cccc(C(=O)NNC(=O)c2ccncc2)c1,-10.2% (inactive),

SMILES,"activity change, negative = growth inhibition",Potency
CC(C)CC(COCc1ccc(Cl)cc1)N1CCN(C(=O)c2ccc(C(F)(F)F)cc2)CCC1=O (configuration not stated),,14.6 µM (active)
Cc1nn(CC(=O)NCCc2ccccc2)c(=O)c2cc3occc3n12,1.61% (inactive),
O=C(COc1nsnc1N1CCOCC1)Nc1ccccc1Cl,-3.03% (inactive),
C[C@H](NC(=O)C1CCN(S(=O)(=O)c2ccccc2)CC1)C(=O)NCc1ccccc1,-11.3% (inactive),
COc1cccc(CNC(=O)c2nnn(CC(=O)Nc3cc(C)ccc3C)c2N)c1,-3.62% (inactive),
Oc1ccccc1C=NC1CCCCC1N=Cc1ccccc1O (configuration not stated),-9.12% (inactive),
CCOC(=O)c1cc2c(=O)n3ccccc3nc2n(CC(C)C)c1=NC(=O)c1c(-c2c(F)cccc2Cl)noc1C,,16.4 µM (active) and 8.2 µM (active)
CCC(=O)NC(NCC1CCCO1)C(Cl)(Cl)Cl (configuration not stated),-12.2% (inactive),
CC(C(=O)c1ccc(-c2ccccc2)cc1)[n+]1cccc(Br)c1 (configuration not stated),-16.3% (inactive),
COc1cccc(CNC(=O)C(NS(=O)(=O)c2ccc3nc(C)sc3c2)C(C)C)c1 (configuration not stated),1.78% (inactive),
CN(C(=O)CN(CCO)CC(=O)N(C)C(C)(C)Cc1ccccc1)C(C)(C)Cc1ccccc1,,inactive and 3.66 µM (active)
CN(Cc1ccccc1)C(=O)c1cn(C)c2ccc(S(=O)(=O)N3CCCCC3)cc2c1=O,-0.632% (inactive),
COc1cccc(S(=O)(=O)NCc2ccc(C(=O)NCc3ccccn3)cc2)c1,,0.92 µM (active)
OC(c1ccc(Cl)c(F)c1)c1ncc(-c2ccccc2Cl)[nH]1 (configuration not stated),-20.4% (inactive),
COC(=O)[C@H]1C[C@H](OC(=O)NCc2ccccc2)[C@@]2(O)CN(S(=O)(=O)c3ccc(C)cc3)CC2[C@H]1C(=O)OC (some centres not stated),-28.5% (inactive),
Cc1ccc2nc(-c3ccc(Br)cc3)cn2c1,1.32% (inactive),
COCCN(Cc1cc2cc3c(cc2nc1Cl)OCO3)C(=O)c1cccc(C)c1,,7.31 µM (active)
CCN1C(=O)N[C@@H](c2ccccc2)[C@H](C(C)=O)[C@H]1C,-20% (inactive),
COc1ccc(C)cc1Nc1nc(C)nc2c1oc1ccccc12,-29.3% (inactive),
COc1ccc(C(CNC(=O)c2ccc(S(=O)(=O)Nc3ccccc3F)cc2)N(C)C)cc1 (configuration not stated),-13.4% (inactive),
CC(C)(C)c1ccc(S(=O)(=O)NC(=O)C2(C)CCN2C(=O)CC2CC2)cc1 (configuration not stated),-15.6% (inactive),
O=S(=O)(NC1CC1)c1ccc(F)c(F)c1,16.7% (inactive),

SMILES,"activity change, negative = growth inhibition",Potency
CC1CCCCC1NC(=O)c1cn(C)c2ccc(S(=O)(=O)N3CCOCC3)cc2c1=O (configuration not stated),-3.99% (inactive),
CC1(C(=O)NCc2cccc3ccccc23)CCN1Cc1ccc(-c2ccccc2)o1 (configuration not stated),,23.1 µM (active)
CC(=O)Nc1cccc(Nc2ccc(C#N)cc2)c1,-39.3% (inactive),
COc1ccc(C)cc1NC(=O)NCCCCc1ccccc1,-22.3% (inactive),
CC(=O)N/C(=C/c1ccc(OC(F)F)cc1)C(=O)O,6.08% (inactive),
CCCCN(CC)C(=O)c1ccccc1Oc1ccccc1,,20.6 µM (active)
CC1COc2ccccc2N1C(=O)c1ccc(F)cc1 (configuration not stated),-11.6% (inactive),
CN(C(=O)COC(=O)c1ccc(Br)o1)c1c(N)n(Cc2ccccc2)c(=O)[nH]c1=O,-5.55% (inactive),
Cc1[nH]n(-c2cccc(Cl)c2)c(=O)c1-c1ccc(Cl)cc1,,16.4 µM (active)
Cc1cnc(C)c(-c2cc(F)c3c(c2)CC(CNC(=O)c2cccc(Cn4cccn4)c2)O3)n1 (configuration not stated),-5.96% (inactive),
NC(=O)c1ccccc1N=Cc1ccc2ccccc2c1,,20.6 µM (active)
Cc1ccc(-c2csc(NC(=O)Cc3cccs3)n2)cc1C,-14.1% (inactive),
Cc1csc(/N=C/N(C)C)c1C#N,8.34% (inactive),
Cc1ccc(S(=O)(=O)c2c[nH]c3ccc(C)cc3c2=O)cc1,-15.1% (inactive),
CC1=C(C/C=C(\C)CCCC(C)CCCC(C)CCCC(C)C)C(=O)c2ccccc2C1=O (configuration not stated),-6.7% (inactive),
Cc1ccccc1NC(=O)NCC1CCN(Cc2cccc(Cl)c2)CC1,7.35% (inactive),
CCOC(=O)c1[nH]c(C)c(C(=O)OCC(=O)N2c3ccccc3CC2C)c1C (configuration not stated),-30.2% (inactive),
C#CCOCCOCCOCCNc1nc(N2CCN(C(=O)C([C@@H](C)CC)n3cc(C(N)COC(=O)C(F)(F)F)nn3)CC2)nc(N2CCN(C(=O)[C@H](Cc3ccc(O)cc3)n3cc(C(N)[C@H](C)CC)nn3)CC2)n1 (some centres not stated),-7.81% (inactive),
COc1ccc(CNC(=O)Cn2nnc(-c3ccc(S(C)(=O)=O)cc3)n2)cc1,1.87% (inactive),
